From PubChem
Compounds with a hit are over-represented: about 12% of the library has one in this group of screens.
HP1b binding inh – HP1-beta chromodomain-methylated histone interaction inhibition; P83916; AlphaScreen HP1-beta / biotin-H3K9me3 peptide binding; Potency, µM (series often up to 114 µM), actives largely listed as inhibitors; actives 0.56% (n = 390,000); note: nearly all actives have a fitted effect of over 70% in size
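AlphaScreen: HP1-beta (50 nM) preformed 30 min with biotin-H3(1-18)K9me3 peptide (50 nM) in PBS pH 7.4, 0.01% Tween-20. Compound added for 30 min at RT, then streptavidin donor/nickel chelate acceptor beads (10 ug/mL) for 30 min.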
PLK1 PBD inh – inhibitors of human PLK1 polo-box domain binding; Plk1 PBD binding of FITC phosphopeptide, fluorescence polarization; actives 2.8% (n = 360,000); Potency, µM, usual class: inhibitors; note: series mostly up to about 57 µM; nearly all actives have a fitted effect of over 65% in size
Target sequence (P53350 whole entry, looked up, the tested form may be a part): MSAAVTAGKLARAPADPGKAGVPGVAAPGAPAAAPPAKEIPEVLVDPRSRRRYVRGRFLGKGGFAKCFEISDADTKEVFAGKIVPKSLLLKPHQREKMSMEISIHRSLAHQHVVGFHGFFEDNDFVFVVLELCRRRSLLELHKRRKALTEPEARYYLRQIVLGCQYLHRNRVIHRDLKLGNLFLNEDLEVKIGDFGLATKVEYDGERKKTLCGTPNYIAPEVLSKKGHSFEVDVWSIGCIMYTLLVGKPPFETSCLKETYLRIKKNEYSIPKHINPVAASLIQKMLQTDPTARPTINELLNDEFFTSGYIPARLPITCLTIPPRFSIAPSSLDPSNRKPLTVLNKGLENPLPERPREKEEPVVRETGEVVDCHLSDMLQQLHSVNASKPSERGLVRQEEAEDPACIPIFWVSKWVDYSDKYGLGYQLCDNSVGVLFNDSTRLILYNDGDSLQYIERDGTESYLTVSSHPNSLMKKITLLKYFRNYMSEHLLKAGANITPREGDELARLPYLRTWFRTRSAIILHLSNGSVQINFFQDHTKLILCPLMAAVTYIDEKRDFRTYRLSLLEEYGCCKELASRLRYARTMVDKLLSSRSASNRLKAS
BAZ2B block – inhibitors of human BAZ2B bromodomain; Q9UIF8; AlphaScreen BAZ2B-H3K14Ac peptide displacement; Potency, µM (top dose mostly 114 µM), usual class: inhibitors; actives 4.4% (n = 360,000); AID 504333; note: nearly all actives have a fitted effect of over 60% in size
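Compounds, titrated to a top concentration of 110 uM, were incubated 30 min at room temperature with preformed BAZ2B/acetyl-K14 H3 peptide complex (50 nM each). Proximity signal was measured by AlphaScreen after 20 min with beads.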
Sfp PPTase inh – blocks B. subtilis Sfp PPTase activity | Biochemical Sfp PPTase activity, qHTS | Potency, µM, actives largely listed as inhibitors | actives 3.5% (n = 310,000) | AID 1490;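 note: the enzyme is Sfp with the accession as filed and its product quenches rhodamine fluorescence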
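After 15 min at room temperature with compound, 15 nM Sfp received 5 uM rhodamine-CoA plus 12.5 uM BHQ-2-ybbR (50 mM Hepes pH 7.6, 10 mM MgCl2). Rate came from the fluorescence difference over 30 min, ex 525/em 598 nm.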
JMJD2A Tudor – blocks the human JMJD2A Tudor domain; O75164; AlphaScreen JMJD2A-Tudor / H3K4me3 peptide binding; Potency, µM (doses to about 114 µM), actives largely listed as inhibitors; actives 4.4% (n = 390,000); note: nearly all actives have a fitted effect of over 50% in size
G9a block – G9a (human) methyltransferase inhibition; G9a H3K9 monomethylation, AlphaScreen, 2 h; Potency, µM (top dose mostly 102 µM), actives largely listed as inhibitors; actives 8.8% (n = 350,000); note: nearly all actives have a fitted effect of over 75% in size
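Step 1: enzyme (final 20 nM) with compound, 15 min RT. Step 2: substrate peptide 500 nM and SAM 20 uM, 2 h RT. Step 3: anti-H3K9me1 antibody and AlphaScreen beads, 10 min, then plate read.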
A number is an active result; . = inactive; ? = inconclusive; / = no result shown; [ ] = another dose, or the depositor's remark. Calls come from the whole dose curve; as a rule, active = well fitted curve in the direction sought with a large enough effect; inconclusive = small, poorly fitted or top-dose-only effect, or another doubt; inactive = no such curve, though single readings can be large; an effect the other way counts as inactive or inconclusive.

SMILES	HP1b binding inh	PLK1 PBD inh	BAZ2B block	Sfp PPTase inh	JMJD2A Tudor	G9a block
Cc1cccc(-c2ccc(-c3cc(=O)oc4cc(C)cc(C)c34)cc2)c1	/	/	/	.	/	.
C[n+]1cc[nH]c1SCC(=O)c1ccccc1	.	.	.	.	.	50µM
N=c1oc2c3c4c(cc2cc1C(=O)Nc1ccccc1)CCCN4CCC3	.	3.4µM	.	.	.	.
CCOC(=O)C1=C(O)c2ccccc2C(=O)/C1=C\c1ccc(C)cc1	35.5µM	0.67µM	20µM	11.2µM	39.8µM	2.51µM
CC(C)(C)c1ccc(OCC(=O)Nc2ccc3c4c(cccc24)C(=O)NC3=O)cc1	.	?	.	.	79µM	/
CN(C(=O)CSc1nnc(C2CC2)n1C1CC1)C1(C#N)CCCCC1	.	.	.	/	.	.[2.33 µM]
O=Cc1cccc(OC(=O)/C=C/c2ccco2)c1	14.1µM	?	.[0.457 µM]	.	35.5µM	?
C=C(C)C(=O)Nc1nnc(-c2cccs2)s1	.	.	.	.	.	.
Cc1c(Cl)c(-c2n[nH]c(=S)n2Cc2ccco2)nn1C	.	.	.	.	8.91µM	7.94µM
CC1CN(c2ccccn2)C(C)CN1C(=S)Nc1ccccc1 (stereo not given)	.	.	/	/	.	/
O=c1[nH]c(-[n+]2ccccc2)c(/C=N/N=C(\[O-])c2ccccc2)s1	.	.	.	.	.	/
CCOC(=O)C1=C(C)N(CCCC(=O)O)C(=O)NC1c1ccc([N+](=O)[O-])cc1 (stereo not given)	.	.	.	.	.	.
O=C(COC(=O)C1c2ccccc2Oc2ccccc21)NC1CCS(=O)(=O)C1 (stereo not given)	.	11.9µM	.	.	.	.[0.0925 µM]
CCN(CC(=O)Nc1ccccc1C(F)(F)F)C(=O)c1ccc2[nH]c3c(c2c1)CC(C)CC3 (stereo not given)	.	.	?	/	?	.[12.7 µM]
O=C1CC(c2ccccc2)n2nc(NC(=O)c3ccccn3)nc2N1 (stereo not given)	.	.	.	?	7.9µM	.
CCOC(=O)c1c(CN2CCOCC2)oc2ccc(OC(C)=O)cc12	.	.	.	.	.	/
O=C(COc1ccc(F)cc1Cl)Nc1ccc(N2CCOCC2)cc1N1CCOCC1	.	.	.	/	.	35µM
O=C(O)/C(=C\c1ccc(-c2ccccc2[N+](=O)[O-])o1)c1ccccc1	.	38µM	?	.	?	?
CCC(C)c1ccccc1NC(=O)c1cccc(-n2cnnn2)c1 (stereo not given)	.	.	/	/	?	/
CC(C)(C)NC(=O)COC(=O)CNC(=O)C1CCCCC1	.	/	/	/	.	/
Nc1ncc(Br)cc1S(=O)(=O)NCCC(=O)NCc1ccc(F)cc1	.	.	.	.	.	.
COc1cc(C(=O)OCC(=O)c2cc(C)n(C)c2C)cc(OC)c1OC	?	17µM	.	.	32µM	.
Cc1ccc(NCc2n[nH]c(=S)n2-c2cccc(Cl)c2)cc1	.	?	.	.	?	?
CCC(=O)Nc1ccc(Cl)c(NC(=S)NC(=O)c2ccco2)c1	.	26.7µM	.	.	.	?
CCC1(C)Cc2c(sc3nn[nH]c(=O)c23)CO1 (stereo not given)	.	21.2µM	.	.	.	39.8µM
SMILES	HP1b binding inh	PLK1 PBD inh	BAZ2B block	Sfp PPTase inh	JMJD2A Tudor	G9a block
COc1cccc(-c2nc3c(c(SCc4ccccc4)n2)Cc2c(CO)cnc(C)c2O3)c1	.	/	.	/	.	?
CC1CN(CCOCCOc2ccccc2-c2ccccc2)CC(C)O1 (stereo not given)	?	.	22µM	45µM	10µM	1.8µM
Cc1cc(F)ccc1NC(=O)C1CCN(C(=O)c2cnn(-c3ccccc3)c2-n2cccc2)CC1	.	/	.	/	.	.
Cc1cc(C2C(C#N)=C(N)SC(N)=C2C#N)c(C)s1	.	.	.	?	?	1.3µM
CC(OC(=O)c1ccc2c(c1)S(=O)(=O)c1ccccc1C2=O)C(N)=O (stereo not given)	.	.	.	.	.	45µM
S=C1NC2=C(CCC/C2=C\c2ccccc2)C(c2ccccc2)N1 (stereo not given)	.	?	?	22µM	?	8.9µM
N#Cc1nc(-c2ccco2)oc1N1CCN(c2ccccc2)CC1	?	.	13µM	.	?	?
Cc1ccc(OCC(=O)NCC2(N3CCN(C)CC3)CCCCC2)cc1C	.	/	.	/	.	.
COc1ccc(NCC(=O)N/N=C(\C)c2cc3ccccc3o2)cc1	.	.	35µM	.	?	16µM
COc1ccc(C(=O)Nc2ncc3c(n2)CC(c2ccco2)CC3=O)cc1 (stereo not given)	.	.	.	50µM	.	?
COc1ccc(/C=C2\CCCc3c2nc2ccccc2c3C(=O)OCC(=O)c2c(N)n(C)c(=O)n(C)c2=O)cc1	/	/	.	.	/	.
CC12CCC(=O)N1C(C(=O)NNC(=O)c1ccccc1)CS2 (stereo not given)	.	.	.	/	.	.
O=c1[nH]c(=O)c2nc(Br)n(C3OC(CO)C(O)C3O)c2[nH]1 (stereo not given)	/	/	/	.	/	/
COC(=O)C1=C(C)NC(C)=C(C(=O)OCCNCc2ccccc2)C1c1cccc([N+](=O)[O-])c1 (stereo not given)	/	/	/	.	/	?
CCC(=O)Nc1ccc2c(c1)Cc1cc([N+](=O)[O-])ccc1-2	.	.	/	/	.	/
CCCCn1c(SCC(=O)Nc2cc(C)[nH]n2)nc2ccsc2c1=O	.	.	.	.	.	.
COc1ccc(OC)c(N2C(=O)C(Cl)=C(N3CCCCC3)C2=O)c1	.	.	/	.	.	?
COC(=O)c1ccccc1OCCOc1ccccc1C(=O)OC	.	.	.	.	.	.
C#CCOCCOCCOCCNc1nc(N2CCN(C(=O)[C@H]([C@@H](C)CC)n3cc([C@@H](N)Cc4ccc(O)cc4)nn3)CC2)nc(N2CCN(C(=O)[C@H]([C@@H](C)CC)n3cc([C@@H](N)CC(C)C)nn3)CC2)n1	.	.	?	.	45µM	.
CC1CCCN(c2ncnc3c2cnn3-c2ccccc2)C1 (stereo not given)	.	.	.	89µM	.	.
COc1cc(CN2CCCCC2C(=O)Nc2ccc(Oc3ccccc3)nc2)ccc1O (stereo not given)	.	?	.	.	.	5.6µM
COc1ccccc1N1CC(C)(C)C(=O)N(C(=O)c2ccc(Cl)cc2)C1=S	.	.	.	.	?	40µM
Cc1cc(C)nc(NS(=O)(=O)c2cccs2)c1	.	.	.	.	.	56µM
COCCn1nnnc1C(c1ccccc1OC)N1CCN(c2ccccc2)CC1 (stereo not given)	.	.	.	.	44.7µM	44.7µM
O=C(CSc1ccc2nnc(-c3cccc(F)c3)n2n1)NCC1CCCO1 (stereo not given)	?	?	.	?	31.6µM	5.01µM
SMILES	HP1b binding inh	PLK1 PBD inh	BAZ2B block	Sfp PPTase inh	JMJD2A Tudor	G9a block
Cc1ccn2c(=O)c(NC(=O)c3cccc([N+](=O)[O-])c3C)c(C)nc2c1	.	/	.	/	.	.
Cc1ccc2[nH]c3c(=O)n(CC(=O)N4CCCCC4)ncc3c2c1	.	/	.	/	.	.
Cc1cc(C(=O)O)c(=O)[nH]c1C	.	.	?	.	22µM	71µM
Brc1ccc(CN2CCc3nc(N4CCN(c5ncccn5)CC4)ncc3C2)cc1	.	/	50µM	/	45µM	?
Cc1cc(S(=O)(=O)NCCCN2CCOCC2)c(C)cc1Cl	.	.	.	.	.	?
COc1ccc(/C(O)=C2/C(=O)C(=O)N(CCN(C)C)C2c2ccccc2)cc1Cl (stereo not given)	.	.	?	.	.	.[12.7 µM]
O=C(CSc1nc(-c2ccccc2)nc2c1CCCC2)c1ccc(F)cc1	.	/	.	/	.	.
Cc1ccc(CNC(=O)CCS(=O)(=O)c2ccc(Br)s2)o1	.	?	.	40µM	.	?
